From PubChem BioAssay
Records with an inconclusive call do not appear. The source made the active and inactive calls.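 Rule for the calls, unless noted: active = percent response above a set limit, the screen-wide mean plus 3 SD (cut at about 130% in these data); inactive = the rest.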

Key:
[1] = yeast TOR pathway RPL19A-GFP modulators, primary screen, cell-based, S. cerevisiae, multiplex flow cytometry (AID 1862; in the data active = percent of DMSO control GFP below about 86%;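 note: lower values mimic rapamycin by blocking the RPL19A rise seen in DMSO cells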); details: S. cerevisiae RPL19A-GFP strain, flow cytometry fluorescence, 3 h; at 10 µM; stronger effect = lower value
[2] = modulators of MEP2-GFP levels in yeast, primary screen, S. cerevisiae, multiplex flow cytometry (AID 1867;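 active = GFP response, as percent of the DMSO control, above the screen-wide mean plus 3 SD, about 139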;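 note: median GFP channel fluorescence of barcode-gated MEP2-GFP cells measured by flow cytometry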); details: S. cerevisiae MEP2-GFP strain, 3 h, at 10 µM, stronger effect = higher value, 100% means same as DMSO wells
[3] = modulators of CIT2-GFP expression in yeast, primary screen, S. cerevisiae, GFP fusion, multiplex flow cytometry (AID 1870); details: 3 h, at 10 µM, stronger effect = higher value;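 note: barcoded CIT2-GFP strain pooled with four other GFP strains with rapamycin as positive control; median GFP fluorescence per well over plate mean of DMSO wells so 100% = DMSO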
[4] = modulators of LAP4-GFP expression in yeast, primary screen, S. cerevisiae, multiplex flow cytometry (AID 1873;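 active = GFP signal, as percent of the solvent control, above the screen mean plus 3 SD, about 149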); details: 3 h, at 10 µM, stronger effect = higher value
[5] = modulators of AGP1-GFP expression in yeast TOR pathway, primary screen, cell-based, multiplex flow cytometry, S. cerevisiae (AID 1887;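 active = GFP signal above the screen-wide mean plus 3 SD, that is over about 124.5% of the solvent control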;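 note: AGP1-GFP fusion strain of S. cerevisiae within a five-strain barcoded multiplex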); details: 3 h, at 10 µM, stronger effect = higher value
[6] = inhibitors of CD8+ T cell-vesicle binding, pilot screen, LFA-1/ICAM-1 modulator project, MLPCN validation set, flow cytometry (AID 2523;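 active = response below a set limit, under 55% cells CD8-positive and vesicle-bound, and CD8 cells' 90th-percentile brightness under 279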;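 for vesicle binding response: mean PE anti-B7-1 fluorescence of CD8+ cells relative to row control; 100% = QL9-loaded vesicles with DMSO vehicle in the same plate row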); details: 2C mouse CD8+ T cells, at 7 µM, stronger effect = lower value; double positive events: measured here: CD8+/vesicle+ event percentage
[7] = target: Integrin beta-1 (Homo sapiens) + Integrin alpha-4 (Homo sapiens) (UniProt P13612+P05556); assay: inhibition of HUTS-21 binding to VLA-4, pilot screen, VLA-4 allosteric modulator project, U937 cells, HUTS-21 mAb, flow cytometry, validation set (AID 2674;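 active = inhibition above 50%, about 3 SD of the validation set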;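 note: antibody binding induced by the VLA-4 ligand LDV present at three times its Kd; 0% = LDV ligand with antibody and no compound and 100% = antibody without LDV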); details: HUTS-21 LIBS mAb binding, at 6.7 µM, stronger effect = higher value, binding induced by LDV ligand
[8] = superoxide lowering in aged yeast cells, pilot screen, validation compound set (AID 2706;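 active = superoxide response below 65% of plate, a cut near 3 SD across the whole screen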;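 note: yeast exposed to compound for one week at 30 degrees C before staining; 100% = mean of all compound wells on the same plate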); details: S. cerevisiae aging, superoxide DHE fluorescence; at 10 µM; stronger effect = lower value
[9] = target: Beta-adrenergic receptor kinase 1 (Homo sapiens) (UniProt P25098); assay: GRK2 binders displacing RNA aptamer, biochemical, validation, human GRK2, bead flow cytometry (AID 488806;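 active = aptamer binding inhibition above 30%, about 3 SD of noise from non-fluorescent compounds; inactive = inhibition at or below 30%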); details: bead-bound GRK2, FAM-aptamer displacement, at 10 µM, stronger effect = higher value
[10] = target: Beta-2 adrenergic receptor (Homo sapiens) (UniProt P07550); assay: beta2AR agonists driving receptor internalization, pilot screen, cell-based, FAP fluorogen, flow cytometry, validation set (AID 504459;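 active = percent response above 42, roughly 3 SD of non-fluorescent test compounds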;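 note: agonist-driven loss of surface beta2AR via internalization measured by FAP dye flow cytometry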); details: Am2.2-beta2AR cells, FAP surface receptor flow cytometry; at 10 µM; stronger effect = higher value
[11] = target: AP-2 complex subunit beta (Homo sapiens) (UniProt P63010); assay: inhibitors of arrestin peptide binding to AP2, pilot screen, biochemical, validation set, GST-AP2 beads, flow cytometry (AID 504541;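 active = inhibition above 54%, about 3 SD of non-fluorescent compounds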;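 note: AP2 carries R879A mutation and is captured from E. coli lysate; bead-bound FITC arrestin peptide fluorescence measuring arrestin peptide binding to AP2; 0% = DMSO wells and 100% = excess unlabeled arrestin peptide control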); details: FITC arrestin peptide, at 10 µM, stronger effect = higher value, AP2 beta2 appendage fragment, R879A mutant
[12] = yeast V-ATPase proton transport modulators, S. cerevisiae, pHLuorin, HTS validation (AID 504600; in the data active = response above about 15%;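 note: plate controls were DMSO for no effect and reference compound for full effect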); details: S. cerevisiae pHLuorin cytosolic pH, at 10 µM, stronger effect = higher value
[13] = test system: anti-desmoglein-3 scFv antibody binding to human DSG3; assay: inhibitors of anti-DSG3 scFv binding to DSG3, pilot screen, biochemical, validation compound set, bead-based, flow cytometry (AID 588368;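 active = binding below the plate cutoff, the plate median minus 3 SD, with a reading above zero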;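 note: signal is the median channel fluorescence of bead-bound GFP antibody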); details: Protein G beads, DSG3-Fc, scFv-GFP binding, at 10 µM, stronger effect = lower value
[14] = inhibitors of fungal efflux pumps CDR1, CDR2, MDR1, pilot screen, validation compound set, multiplex, phenotypic (AID 588506;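 active = efflux inhibition above 0.42, the validation set average plus 4 SD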;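 note: Nile Red retained in cells so higher fluorescence means more efflux inhibition; 0 = negative control wells and 1 = enniatin B 25 µM full block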); details: S. cerevisiae pump-expressing triplex, Nile Red efflux flow cytometry; at 10 µM; stronger effect = higher value; the pumps come from Candida albicans
[15] = target: ATP-binding cassette sub-family B member 6 (Homo sapiens) (UniProt Q9NP58); assay: ABCB6 transporter inhibitors, pilot screen, K562-ABCB6 cells, flow cytometry, validation set (AID 588550;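 active = inhibition above the screen-wide mean plus 3 SD, about 51%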;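 note: 0% = DMSO wells and 100% = benzethonium chloride 70 µM positive control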); details: K562-ABCB6 porphyrin accumulation, 1 h, at 10 µM, stronger effect = higher value
[16] = promoters of myeloid differentiation in arrested cells, primary screen, cell-based, GFP/MAC1 double positive, flow cytometry, validation set (AID 588685;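 active = differentiation response of at least 50%, scaled between solvent and reference control, from cells with both markers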;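 note: compound exposure lasts four days before antibody staining and flow analysis; 0% = DMSO wells and 100% = 5 µM fulvestrant positive control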); details: ER-HoxA9 marrow cells, stronger effect = higher value, normalized: vehicle 0, fulvestrant 100

Chain of Beta-2 adrenergic receptor (Homo sapiens) (P07550 whole entry, looked up): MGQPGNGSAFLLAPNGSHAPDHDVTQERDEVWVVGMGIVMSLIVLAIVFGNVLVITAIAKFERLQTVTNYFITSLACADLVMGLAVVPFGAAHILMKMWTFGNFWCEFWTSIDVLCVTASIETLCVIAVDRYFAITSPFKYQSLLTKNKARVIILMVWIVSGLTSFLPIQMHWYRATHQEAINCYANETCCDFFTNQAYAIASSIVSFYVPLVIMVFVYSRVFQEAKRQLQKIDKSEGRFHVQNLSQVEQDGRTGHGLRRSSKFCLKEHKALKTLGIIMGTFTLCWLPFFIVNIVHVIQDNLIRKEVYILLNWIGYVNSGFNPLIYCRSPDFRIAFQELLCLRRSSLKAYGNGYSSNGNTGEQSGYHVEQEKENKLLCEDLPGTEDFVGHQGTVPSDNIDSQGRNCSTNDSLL
Chain of Beta-adrenergic receptor kinase 1 (Homo sapiens) (P25098 whole entry, looked up): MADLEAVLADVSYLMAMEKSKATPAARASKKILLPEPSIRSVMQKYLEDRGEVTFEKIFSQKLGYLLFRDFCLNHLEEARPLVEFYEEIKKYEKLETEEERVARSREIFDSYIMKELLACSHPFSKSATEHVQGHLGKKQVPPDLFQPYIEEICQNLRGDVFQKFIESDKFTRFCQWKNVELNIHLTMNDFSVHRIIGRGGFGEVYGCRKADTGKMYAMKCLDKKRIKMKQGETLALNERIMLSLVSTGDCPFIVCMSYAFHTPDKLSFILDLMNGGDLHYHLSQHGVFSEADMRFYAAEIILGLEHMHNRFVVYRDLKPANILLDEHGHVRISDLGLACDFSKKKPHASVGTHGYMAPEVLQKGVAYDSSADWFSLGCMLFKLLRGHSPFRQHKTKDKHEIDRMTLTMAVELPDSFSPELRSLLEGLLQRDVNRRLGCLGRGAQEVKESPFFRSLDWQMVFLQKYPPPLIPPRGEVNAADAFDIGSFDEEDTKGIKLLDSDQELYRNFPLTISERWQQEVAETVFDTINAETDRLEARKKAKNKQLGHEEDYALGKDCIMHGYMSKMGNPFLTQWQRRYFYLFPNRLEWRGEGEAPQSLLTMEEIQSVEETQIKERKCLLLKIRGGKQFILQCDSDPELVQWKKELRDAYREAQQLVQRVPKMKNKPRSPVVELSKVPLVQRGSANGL
Chain of Integrin beta-1 (Homo sapiens) + Integrin alpha-4 (Homo sapiens) (P05556 whole entry, looked up): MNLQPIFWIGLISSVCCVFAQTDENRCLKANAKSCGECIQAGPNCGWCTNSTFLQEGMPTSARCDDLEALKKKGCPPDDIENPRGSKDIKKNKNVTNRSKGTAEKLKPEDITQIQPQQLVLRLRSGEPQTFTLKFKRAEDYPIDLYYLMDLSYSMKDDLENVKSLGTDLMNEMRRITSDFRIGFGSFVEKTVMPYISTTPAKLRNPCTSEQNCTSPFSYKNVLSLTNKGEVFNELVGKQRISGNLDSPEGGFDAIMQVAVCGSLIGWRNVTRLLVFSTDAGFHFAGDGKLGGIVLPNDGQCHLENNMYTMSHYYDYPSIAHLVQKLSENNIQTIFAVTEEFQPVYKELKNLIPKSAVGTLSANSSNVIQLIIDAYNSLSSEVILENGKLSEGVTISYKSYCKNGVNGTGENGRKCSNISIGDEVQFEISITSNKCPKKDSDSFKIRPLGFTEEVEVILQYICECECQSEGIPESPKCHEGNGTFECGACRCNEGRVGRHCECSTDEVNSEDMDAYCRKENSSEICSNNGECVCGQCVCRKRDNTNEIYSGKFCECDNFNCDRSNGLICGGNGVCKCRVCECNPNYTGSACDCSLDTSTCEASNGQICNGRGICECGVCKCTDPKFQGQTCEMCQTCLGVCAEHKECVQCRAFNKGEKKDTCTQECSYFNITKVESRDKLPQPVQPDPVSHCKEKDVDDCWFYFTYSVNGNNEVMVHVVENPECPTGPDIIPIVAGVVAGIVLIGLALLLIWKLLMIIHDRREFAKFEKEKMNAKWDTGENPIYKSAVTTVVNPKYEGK
Chain of Integrin beta-1 (Homo sapiens) + Integrin alpha-4 (Homo sapiens) (P13612 whole entry, looked up): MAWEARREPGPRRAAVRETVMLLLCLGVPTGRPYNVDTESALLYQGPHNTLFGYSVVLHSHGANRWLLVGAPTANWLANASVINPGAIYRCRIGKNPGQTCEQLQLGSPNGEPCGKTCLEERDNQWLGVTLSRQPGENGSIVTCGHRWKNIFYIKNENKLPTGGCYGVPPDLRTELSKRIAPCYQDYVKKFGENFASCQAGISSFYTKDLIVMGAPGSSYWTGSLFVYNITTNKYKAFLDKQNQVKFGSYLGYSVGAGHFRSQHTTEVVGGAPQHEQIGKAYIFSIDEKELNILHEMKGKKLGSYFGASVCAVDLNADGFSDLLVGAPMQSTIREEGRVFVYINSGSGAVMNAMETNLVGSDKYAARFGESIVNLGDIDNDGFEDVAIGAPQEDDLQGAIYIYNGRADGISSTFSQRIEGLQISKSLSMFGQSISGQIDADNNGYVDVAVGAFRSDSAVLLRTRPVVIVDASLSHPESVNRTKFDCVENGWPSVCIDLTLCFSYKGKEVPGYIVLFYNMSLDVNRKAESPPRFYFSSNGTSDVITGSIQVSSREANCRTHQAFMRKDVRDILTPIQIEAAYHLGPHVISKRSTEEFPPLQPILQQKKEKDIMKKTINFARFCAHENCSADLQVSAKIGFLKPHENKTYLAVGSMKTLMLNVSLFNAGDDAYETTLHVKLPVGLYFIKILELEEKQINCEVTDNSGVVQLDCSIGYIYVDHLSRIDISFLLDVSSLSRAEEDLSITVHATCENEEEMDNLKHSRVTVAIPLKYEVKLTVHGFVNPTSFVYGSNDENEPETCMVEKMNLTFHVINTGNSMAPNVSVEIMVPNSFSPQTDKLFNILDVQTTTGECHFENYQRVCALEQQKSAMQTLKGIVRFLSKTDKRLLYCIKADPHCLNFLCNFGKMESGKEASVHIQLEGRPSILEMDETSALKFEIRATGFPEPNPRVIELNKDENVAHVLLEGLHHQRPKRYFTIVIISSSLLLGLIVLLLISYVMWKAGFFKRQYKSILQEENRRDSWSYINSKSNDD
Chain of AP-2 complex subunit beta (Homo sapiens) (P63010 whole entry, looked up, the tested form may be a part, one chain of several): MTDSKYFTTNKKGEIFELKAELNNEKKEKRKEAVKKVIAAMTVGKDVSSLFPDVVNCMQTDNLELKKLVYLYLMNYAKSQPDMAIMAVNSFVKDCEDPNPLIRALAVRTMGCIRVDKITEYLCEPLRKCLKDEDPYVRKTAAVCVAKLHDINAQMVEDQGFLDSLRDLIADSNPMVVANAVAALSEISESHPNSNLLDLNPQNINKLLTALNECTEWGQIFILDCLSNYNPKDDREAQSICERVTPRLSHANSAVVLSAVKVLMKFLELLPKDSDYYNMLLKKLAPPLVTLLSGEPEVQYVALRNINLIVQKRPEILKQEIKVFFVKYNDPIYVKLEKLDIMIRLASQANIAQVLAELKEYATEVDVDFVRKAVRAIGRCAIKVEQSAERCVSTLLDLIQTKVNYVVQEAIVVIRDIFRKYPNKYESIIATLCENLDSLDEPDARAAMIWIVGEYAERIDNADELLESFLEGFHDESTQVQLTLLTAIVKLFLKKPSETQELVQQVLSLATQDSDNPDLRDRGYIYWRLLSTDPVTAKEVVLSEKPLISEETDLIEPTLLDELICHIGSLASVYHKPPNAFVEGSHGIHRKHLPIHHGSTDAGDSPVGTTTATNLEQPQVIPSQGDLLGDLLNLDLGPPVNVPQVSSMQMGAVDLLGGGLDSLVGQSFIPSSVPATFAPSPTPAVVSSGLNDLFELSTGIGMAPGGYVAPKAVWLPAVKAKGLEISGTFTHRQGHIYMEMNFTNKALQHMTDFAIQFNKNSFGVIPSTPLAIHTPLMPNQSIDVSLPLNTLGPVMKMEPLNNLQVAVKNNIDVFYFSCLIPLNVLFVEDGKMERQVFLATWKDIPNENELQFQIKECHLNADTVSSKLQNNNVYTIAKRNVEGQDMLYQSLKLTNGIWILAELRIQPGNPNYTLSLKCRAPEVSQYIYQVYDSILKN
Chain of ATP-binding cassette sub-family B member 6 (Homo sapiens) (Q9NP58 whole entry, looked up): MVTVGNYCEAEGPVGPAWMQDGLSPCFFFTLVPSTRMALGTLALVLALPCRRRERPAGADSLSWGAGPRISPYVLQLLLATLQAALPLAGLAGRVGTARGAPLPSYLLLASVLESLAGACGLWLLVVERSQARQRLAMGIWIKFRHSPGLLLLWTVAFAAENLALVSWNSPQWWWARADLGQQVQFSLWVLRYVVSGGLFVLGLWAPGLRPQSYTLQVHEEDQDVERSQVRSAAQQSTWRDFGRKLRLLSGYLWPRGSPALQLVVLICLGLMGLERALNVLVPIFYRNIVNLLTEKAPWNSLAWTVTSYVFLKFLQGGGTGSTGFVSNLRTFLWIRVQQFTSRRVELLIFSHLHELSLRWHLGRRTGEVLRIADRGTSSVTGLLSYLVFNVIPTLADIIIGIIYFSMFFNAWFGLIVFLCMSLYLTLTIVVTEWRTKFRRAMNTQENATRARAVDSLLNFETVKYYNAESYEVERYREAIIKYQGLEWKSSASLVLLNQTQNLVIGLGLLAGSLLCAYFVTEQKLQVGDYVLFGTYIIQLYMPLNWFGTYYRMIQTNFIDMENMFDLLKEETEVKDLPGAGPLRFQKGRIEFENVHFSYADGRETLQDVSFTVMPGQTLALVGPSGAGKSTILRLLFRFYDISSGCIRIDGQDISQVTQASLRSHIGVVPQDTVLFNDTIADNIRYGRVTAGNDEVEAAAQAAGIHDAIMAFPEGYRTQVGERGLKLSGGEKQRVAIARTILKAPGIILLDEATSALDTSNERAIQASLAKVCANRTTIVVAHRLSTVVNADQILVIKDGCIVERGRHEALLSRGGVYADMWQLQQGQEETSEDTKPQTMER

COc1cccc(CC2CC(=O)N(c3ccc4c(C)cc(=O)oc4c3)C2=O)c1 (stereo not drawn)
percent of DMSO control GFP [1]: 99.5% (inactive)
GFP response vs DMSO [2]: 106% (inactive)
percent response of DMSO control [3]: 87.2% (inactive)
GFP response vs DMSO [4]: 132% (inactive)
GFP response, % of DMSO [5]: 97.1% (inactive)
double positive events [6]: 61%
vesicle binding response [6]: 238% (inactive)
inhibition [7]: -0.43% (inactive)
superoxide response (% of plate) [8]: 93.9% (inactive)
aptamer binding inhibition [9]: 2% (inactive)
response [10]: 5.39% (inactive)
inhibition [11]: -2.24% (inactive)
response [12]: 8.95% (inactive)
binding (% of control) [13]: 98.9% (inactive)
efflux inhibition (fraction of control) [14]: -0.06 (inactive)
inhibition [15]: 4% (inactive)
differentiation response [16]: 39.2% (inactive)

Cc1ccc(S(=O)(=O)NC(C(=O)Oc2cc3oc(=O)cc(C)c3cc2Cl)C(C)C)cc1 (stereo not drawn)
percent of DMSO control GFP [1]: 102% (inactive)
GFP response vs DMSO [2]: 102% (inactive)
percent response of DMSO control [3]: 97.7% (inactive)
GFP response vs DMSO [4]: 103% (inactive)
GFP response, % of DMSO [5]: 111% (inactive)
double positive events [6]: 62.7%
vesicle binding response [6]: 264% (inactive)
inhibition [7]: 3.99% (inactive)
superoxide response (% of plate) [8]: 98.7% (inactive)
aptamer binding inhibition [9]: 3% (inactive)
response [10]: -20.1% (inactive)
inhibition [11]: -3.53% (inactive)
response [12]: 1.33% (inactive)
binding (% of control) [13]: 98.7% (inactive)
efflux inhibition (fraction of control) [14]: 0.21 (inactive)
inhibition [15]: 7% (inactive)
differentiation response [16]: -0.06% (inactive)

COc1ccc2[nH]c(=O)c(CNC3CCCCC3)cc2c1
percent of DMSO control GFP [1]: 102% (inactive)
GFP response vs DMSO [2]: 103% (inactive)
percent response of DMSO control [3]: 106% (inactive)
GFP response vs DMSO [4]: 98% (inactive)
GFP response, % of DMSO [5]: 99.9% (inactive)
double positive events [6]: 63.6%
vesicle binding response [6]: 244% (inactive)
inhibition [7]: 11% (inactive)
superoxide response (% of plate) [8]: 106% (inactive)
aptamer binding inhibition [9]: 2% (inactive)
response [10]: -1.53% (inactive)
inhibition [11]: -0.94% (inactive)
response [12]: 1.21% (inactive)
binding (% of control) [13]: 95.5% (inactive)
efflux inhibition (fraction of control) [14]: -0.01 (inactive)
inhibition [15]: -1% (inactive)
differentiation response [16]: 0.24% (inactive)

COc1cc(NC(=S)NC(=O)c2cccs2)ccc1NC(=O)C(C)C
percent of DMSO control GFP [1]: 99.7% (inactive)
GFP response vs DMSO [2]: 108% (inactive)
percent response of DMSO control [3]: 90.1% (inactive)
GFP response vs DMSO [4]: 124% (inactive)
GFP response, % of DMSO [5]: 101% (inactive)
double positive events [6]: 66.4%
vesicle binding response [6]: 265% (inactive)
inhibition [7]: -14.1% (inactive)
superoxide response (% of plate) [8]: 113% (inactive)
aptamer binding inhibition [9]: 3% (inactive)
response [10]: -2.44% (inactive)
inhibition [11]: -6.94% (inactive)
response [12]: 1.32% (inactive)
binding (% of control) [13]: 96.8% (inactive)
efflux inhibition (fraction of control) [14]: 0.05 (inactive)
inhibition [15]: 9% (inactive)
differentiation response [16]: -28% (inactive)

COCCCNc1nc2c([nH]1)c(=O)[nH]c(=O)n2C
percent of DMSO control GFP [1]: 104% (inactive)
GFP response vs DMSO [2]: 99.6% (inactive)
percent response of DMSO control [3]: 105% (inactive)
GFP response vs DMSO [4]: 112% (inactive)
GFP response, % of DMSO [5]: 114% (inactive)
double positive events [6]: 63.1%
vesicle binding response [6]: 156% (inactive)
inhibition [7]: 9.95% (inactive)
superoxide response (% of plate) [8]: 94.3% (inactive)
aptamer binding inhibition [9]: 4% (inactive)
response [10]: -17.8% (inactive)
inhibition [11]: 13.3% (inactive)
response [12]: 6.45% (inactive)
binding (% of control) [13]: 98.5% (inactive)
efflux inhibition (fraction of control) [14]: -0.17 (inactive)
inhibition [15]: 6% (inactive)
differentiation response [16]: -5.97% (inactive)

COc1ccc2c3c([nH]c2c1)C1(NCC3)C(=O)Nc2ccccc21 (stereo not drawn)
percent of DMSO control GFP [1]: 95.4% (inactive)
GFP response vs DMSO [2]: 105% (inactive)
percent response of DMSO control [3]: 89.1% (inactive)
GFP response vs DMSO [4]: 103% (inactive)
GFP response, % of DMSO [5]: 101% (inactive)
double positive events [6]: 59.5%
vesicle binding response [6]: 175% (inactive)
inhibition [7]: -15.4% (inactive)
superoxide response (% of plate) [8]: 97.3% (inactive)
aptamer binding inhibition [9]: 0% (inactive)
response [10]: -10.9% (inactive)
inhibition [11]: 10.3% (inactive)
response [12]: -0.21% (inactive)
binding (% of control) [13]: 97.6% (inactive)
efflux inhibition (fraction of control) [14]: 0.05 (inactive)
inhibition [15]: -6% (inactive)
differentiation response [16]: 10.4% (inactive)

COc1ccc(-c2cc(C(=O)N3CCOCC3)c3cc(C)ccc3n2)cc1
percent of DMSO control GFP [1]: 91.1% (inactive)
GFP response vs DMSO [2]: 102% (inactive)
percent response of DMSO control [3]: 101% (inactive)
GFP response vs DMSO [4]: 110% (inactive)
GFP response, % of DMSO [5]: 107% (inactive)
double positive events [6]: 73.1%
vesicle binding response [6]: 206% (inactive)
inhibition [7]: -8.78% (inactive)
superoxide response (% of plate) [8]: 92% (inactive)
aptamer binding inhibition [9]: 1% (inactive)
response [10]: -16.3% (inactive)
inhibition [11]: 9.71% (inactive)
response [12]: -6.37% (inactive)
binding (% of control) [13]: 104% (inactive)
efflux inhibition (fraction of control) [14]: -0.09 (inactive)
inhibition [15]: 7% (inactive)
differentiation response [16]: 9.79% (inactive)

O=C(/C=C/c1c[nH]c2ccccc12)c1cccc2ccccc12
percent of DMSO control GFP [1]: 106% (inactive)
GFP response vs DMSO [2]: 103% (inactive)
percent response of DMSO control [3]: 92.9% (inactive)
GFP response vs DMSO [4]: 132% (inactive)
GFP response, % of DMSO [5]: 94.9% (inactive)
double positive events [6]: 61.4%
vesicle binding response [6]: 336% (inactive)
inhibition [7]: -72.8% (inactive)
superoxide response (% of plate) [8]: 94% (inactive)
aptamer binding inhibition [9]: 2% (inactive)
response [10]: 63.6% (active)
inhibition [11]: -4.72% (inactive)
response [12]: -1.5% (inactive)
binding (% of control) [13]: 100% (inactive)
efflux inhibition (fraction of control) [14]: 0.19 (inactive)
inhibition [15]: 6% (inactive)
differentiation response [16]: -12% (inactive)

CCN(CC)c1ccc(C2=NNC(=O)CC2C)cc1[N+](=O)[O-] (stereo not drawn)
percent of DMSO control GFP [1]: 97.4% (inactive)
GFP response vs DMSO [2]: 102% (inactive)
percent response of DMSO control [3]: 95.8% (inactive)
GFP response vs DMSO [4]: 119% (inactive)
GFP response, % of DMSO [5]: 105% (inactive)
double positive events [6]: 60.7%
vesicle binding response [6]: 189% (inactive)
inhibition [7]: -15.4% (inactive)
superoxide response (% of plate) [8]: 110% (inactive)
aptamer binding inhibition [9]: 3% (inactive)
response [10]: 0.9% (inactive)
inhibition [11]: -4.02% (inactive)
response [12]: -0.46% (inactive)
binding (% of control) [13]: 98.9% (inactive)
efflux inhibition (fraction of control) [14]: -0.21 (inactive)
inhibition [15]: -22% (inactive)
differentiation response [16]: -4% (inactive)
